Source: PubChem BioAssay AID651640 (Broad Institute, 2012)
The campaign covered roughly 350,000 compounds. About 6,000 (1.7%) were called active. Inconclusive results (about 5%) are left out. No stated cut-off is given here; in the data, active means CPE inhibition above about 20% (passing the limit was not always enough); inconclusive means no clear call, values can overlap the other calls; tested in BHK-21 cells. For the sample, actives were picked, then their nearest neighbours and some compounds at random.

Experiment: inhibitors of DENV2 cytopathic effect, primary screen, cell-based, plate reader, single concentration (AID 651640);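 further: 0% = median of neutral control wells and 100% = median of positive control wells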
Settings: DENV2-infected cells, cytopathic effect rescue, at 9.99 µM, stronger effect = higher value

CPE inhibition, inactive:
O=C(C[C@@H]1CC[C@@H]2[C@H](COC[C@H](O)CN2C(=O)c2cccnc2)O1)NC1Cc2ccccc2C1 -4.15%, CO[C@@H]1CN(C)C(=O)c2ccc(NC(=O)c3ccc(F)cc3)cc2OC[C@H](C)N(C(=O)c2ccc(F)cc2)C[C@@H]1C -1.44%, C[C@@H]1CN([C@@H](C)CO)C(=O)Cc2cc(NC(=O)C3CCCCC3)ccc2O[C@@H]1CN(C)C(=O)Nc1ccc(C(F)(F)F)cc1 2.75%, C[C@H](O)C#Cc1ccc([C@@H]2[C@@H](CO)N3CCCCN(C(=O)c4ccncc4)C[C@@H]23)cc1 -16.7%, COc1cccc(S(=O)(=O)N[C@H]2C=C[C@@H](CC(=O)NCc3ccccc3)O[C@@H]2CO)c1 -4.65%, C[C@@H]1CCCCO[C@H](CN(C)Cc2ccccc2)[C@@H](C)CN([C@H](C)CO)C(=O)c2cc(NC(=O)Cc3ccccc3)ccc2O1 -14%, COc1ccc(C#Cc2ccc3c(c2)[C@]2(C(=O)N3)[C@H](C(=O)N3CCCCCCC3)[C@H]3C(=O)O[C@H](c4ccccc4)[C@H](c4ccccc4)N3[C@@H]2c2ccc(O)cc2)cc1 16.4%, CCNC(=O)C[C@@H]1CC[C@H]2[C@@H](COc3ccc(NC(=O)Cc4cccs4)cc3C(=O)N2C)O1 -0.188%, COc1ccc(N(CC(=O)N/N=C/c2cccs2)S(=O)(=O)c2ccc(OC)c(OC)c2)cc1 6.81%, CCOC(=O)NNc1cc(C(F)(F)F)ccn1 -1.25%, CCC(=O)N1CC2(CN(C(=O)Nc3ccccc3F)C2)c2c([nH]c3cc(OC)ccc23)[C@H]1CO 10.3%, COc1cccc(C(=O)N2C[C@@H]3[C@H](c4ccccc42)[C@H](CO)N3Cc2ccccc2F)c1 6.58%, C[C@@H]1CN([C@H](C)CO)C(=O)c2cccc(NC(=O)Nc3ccccc3)c2O[C@@H]1CN(C)C(=O)NC1CCCCC1 -11%, CCOc1ncccc1C(=O)Nc1ccc(S(=O)(=O)Nc2nc(C)cc(C)n2)cc1 -5.45%, CC(C)CNc1cccc2c1S(=O)(=O)N[C@H](C)CO2 2.95%, CO[C@H]1CN(C)C(=O)c2ccc(NC(=O)C3CCOCC3)cc2OC[C@H](C)NC[C@H]1C -0.477%, CCC(=O)Nc1ccc2c(c1)OC[C@H](C)N(C(=O)c1ccccc1F)C[C@@H](C)[C@H](OC)CN(C)C2=O -6.62%, C[C@@H]1CN([C@H](C)CO)C(=O)c2cccc(NC(=O)Nc3ccc4c(c3)OCO4)c2O[C@H]1CN(C)S(=O)(=O)c1ccccc1 -7.78%, C[C@H](CO)N1C[C@H](C)[C@@H](CN(C)Cc2ccc(C(F)(F)F)cc2)Oc2ccc(NC(=O)Cn3cnnn3)cc2CC1=O 7.25%

CPE inhibition, active:
OC(CCl)CCl 32.4%, COc1ccc2c3c([nH]c2c1)[C@@H](CO)N(C(=O)C1CC1)CC31CCN(Cc2nccs2)CC1 25.2%, O=C(NC(=S)Nc1ccc(Cl)cc1Cl)C1CC1 86.2%, COc1ccc(OC)c(/C(C)=N\NC(=O)c2cc3cc(Cl)ccc3n2C)c1 69.2%, O=C(O)C1C2C=CC(C2)C1C(=O)NCc1ccccc1 (stereo not drawn) 23.9%, Cc1ccc(S(=O)(=O)N(C)C[C@H]2OCCCC[C@@H](C)Oc3ccc(NS(C)(=O)=O)cc3C(=O)N([C@H](C)CO)C[C@@H]2C)cc1 24.2%
